# In all, about 310,000 compounds went through this assay and about 14,000 (4.5%) showed an effect of 50% or more. Effects have a minus sign here. Only a selection was taken, and strong results are over-represented in it overall.
# Target: human ether-à-go-go-related gene (hERG) potassium channel (human, UniProt Q12809)
# Experiment: primary screen, population patch clamp on CHO cells stably expressing hERG; higher = less effect of the substance
# 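Also: peak tail current of the secondary pulse compared with the same well before compound.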
# Sequence of human ether-à-go-go-related gene (hERG) potassium channel (Q12809 whole entry, looked up): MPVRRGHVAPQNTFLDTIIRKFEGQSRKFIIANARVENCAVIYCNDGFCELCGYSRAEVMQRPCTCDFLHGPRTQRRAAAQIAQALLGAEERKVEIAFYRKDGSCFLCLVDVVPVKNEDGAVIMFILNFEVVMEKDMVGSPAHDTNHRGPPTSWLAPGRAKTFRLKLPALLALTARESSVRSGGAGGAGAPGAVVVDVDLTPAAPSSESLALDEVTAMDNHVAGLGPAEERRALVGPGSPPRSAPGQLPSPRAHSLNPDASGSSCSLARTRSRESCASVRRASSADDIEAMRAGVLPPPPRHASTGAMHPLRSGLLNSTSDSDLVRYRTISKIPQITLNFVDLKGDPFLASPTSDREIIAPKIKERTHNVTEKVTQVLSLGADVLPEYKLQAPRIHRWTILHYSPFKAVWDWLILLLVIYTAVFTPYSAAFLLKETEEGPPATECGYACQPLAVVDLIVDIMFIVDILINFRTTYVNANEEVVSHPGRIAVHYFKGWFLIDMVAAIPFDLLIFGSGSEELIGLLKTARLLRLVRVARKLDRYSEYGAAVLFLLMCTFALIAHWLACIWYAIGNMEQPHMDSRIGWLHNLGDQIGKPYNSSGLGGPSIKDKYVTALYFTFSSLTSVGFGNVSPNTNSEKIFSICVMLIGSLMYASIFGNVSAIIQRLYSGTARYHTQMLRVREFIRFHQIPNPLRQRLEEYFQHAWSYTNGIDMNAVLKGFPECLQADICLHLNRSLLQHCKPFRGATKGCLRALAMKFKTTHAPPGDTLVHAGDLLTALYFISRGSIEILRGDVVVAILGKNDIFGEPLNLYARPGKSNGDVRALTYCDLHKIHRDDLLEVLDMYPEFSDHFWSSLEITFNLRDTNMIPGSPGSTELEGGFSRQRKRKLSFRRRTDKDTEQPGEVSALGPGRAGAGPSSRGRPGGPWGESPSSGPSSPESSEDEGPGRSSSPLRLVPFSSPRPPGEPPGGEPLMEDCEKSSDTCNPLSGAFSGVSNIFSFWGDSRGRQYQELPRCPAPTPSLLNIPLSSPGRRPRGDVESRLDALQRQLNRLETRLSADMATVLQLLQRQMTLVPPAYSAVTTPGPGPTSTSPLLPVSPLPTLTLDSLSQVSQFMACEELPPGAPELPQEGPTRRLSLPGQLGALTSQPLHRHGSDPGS
row,Structure (SMILES),"hERG current change (%, negative = inhibition) at 10uM [%]"
1,CC(CNC(=O)c1ccc(Br)o1)NC(=O)c1ccc(Br)o1 (stereo not shown),-0.676
2,Cc1ccc(OC(C)C(=O)Nc2ccc3c(c2)n(C)c(=O)n3C)c(C)c1 (stereo not shown),11.7
3,O=C(COC(=O)c1cc([N+](=O)[O-])ccc1N1CCOCC1)Nc1ncc(Cl)cc1Cl,-29.2
4,O=C(C1CC(=O)N(c2ccc(Cl)cc2)C1)N1CCCCCC1 (stereo not shown),-8.92
5,O=C(CNCc1ccco1)Nc1cc(S(=O)(=O)N2CCOCC2)ccc1N1CCCC1,-14.4
6,O=C(COC(=O)c1ccc(O)cc1O)Nc1cc(-c2ccccc2)nn1-c1ccccc1,-9.42
7,COc1cccc(C(C(=O)NC2CCCC2)N(C(=O)c2ccco2)c2ccc(NC(C)=O)cc2)c1OC (stereo not shown),-64
8,Cc1cccc(-c2cc(C(=O)Nc3cccnc3)c3ccccc3n2)c1,-21.2
9,O=C(c1cc(-c2ccncc2)nc2ccccc12)N1CCC2(CC1)OCCO2,-25.9
10,CC(Cc1ccccc1)NC(=O)/C=C/c1ccc(Cl)cc1 (stereo not shown),-11.7
11,COc1cc(C(CC(=O)Nc2ccc(Cl)cn2)N2Cc3ccccc3C2=O)cc(OC)c1OC (stereo not shown),-68.1
12,CCc1ccc(NC(=O)CN2CCC(C(=O)c3ccc(OC)cc3)CC2)cc1,-62.8
13,COCCNC(=O)/C(C#N)=C/c1cc(C)n(C2CCCCC2)c1C,-0.875
14,O=C(CN1CCN(S(=O)(=O)c2ccccc2)CC1)Nc1ccccc1C(=O)NC1CC1,-27.1
15,CCn1c(Cc2ccccc2)nnc1SCC(=O)Nc1ccc(S(N)(=O)=O)cc1,2.13
16,CCc1ccc(/C=C2\SC(=S)N(CCCC(=O)Nc3nccs3)C2=O)cc1,8.83
17,CCC(C)c1ccccc1N1CC(C(=O)N2CCN(C(=O)c3ccco3)CC2)CC1=O (stereo not shown),-12.6
18,COc1cc(C(=O)NCCCn2ccnc2)cc(OC)c1OC.Cl,20.6
19,O=C(NCCc1c[nH]c2ccccc12)/C(=C/c1ccco1)NC(=O)c1ccco1,-42.5
20,CCN(CC)c1ccc(N=Cc2c(O)n(-c3ccccc3C)c(=O)[nH]c2=O)cc1,-29.2
21,C=C(C)C(=O)Nc1cccc(C2=NOC3(C2)C[C@@H](C(N)=O)N(C(=O)C(=C)C)C3)c1 (stereo partly shown),7.14
22,COc1ccc(C(=O)N2CCC(C(=O)NC3CC3)CC2)cc1,4.25
23,O=C(c1ccc(=O)oc1)N1CCN(C(c2ccccc2)c2ccccc2)CC1,-32.2

row,Structure (SMILES),"hERG current change (%, negative = inhibition) at 10uM [%]"
1,COc1ccc(OCC(=O)N2CCN(C/C=C/c3ccccc3)CC2)cc1,-58.8
2,O=C(CN1CCN(c2ccccn2)CC1)Nc1ccc(F)c(F)c1,-27.6
3,CC#CP(=O)(OCC)C(O)(c1ccccc1)C(F)(F)F (stereo not shown),-3.29
4,COc1cc(OC)c(NC(=O)CCNC(=O)Cn2ccc3ccccc3c2=O)cc1Cl,7.45
5,O=C(NCC(c1cccs1)N1CCOCC1)c1cc(S(=O)(=O)N2CCOCC2)c(Cl)cc1Cl (stereo not shown),-9.54
6,O=C(CSc1nc2ccccc2c(=O)n1CCCN1CCOCC1)N1CCN(c2ccccc2)CC1,-70.6
7,O=C(NCCOc1ccccc1)c1cc2ccccc2o1,-2.6
8,O=C(NC1CCCCC1)c1cc([N+](=O)[O-])ccc1N1CCCCC1,-17
9,COc1ccc(CNC(=O)CN2CCN(c3ccccc3)CC2)cc1,3.65
10,Cc1cc2nc3n(c2cc1C)CC1CC(C(=O)NCCc2cccs2)N(C)C31 (stereo not shown),-38.5
11,COc1ccc(NC(C)=[N+](C)CCNS(=O)(=O)c2ccc(Cl)cc2)cc1Cl.[I-],-69.5
12,CCN1CCC(N2CCN(c3ccc(Cl)cc3)CC2)CC1,-18.8
13,CC(=O)c1cccc(Nc2c3c(nc4ccccc24)CCC3)c1.Cl,-68.8
14,CCCOc1ccc(/C(O)=C2/C(=O)C(=O)N(CCCOC)C2c2cccnc2)cc1 (stereo not shown),-5.91
15,Cc1ccccc1C(=O)N1CCC(C(=O)Nc2ccc3c(c2)OCO3)CC1,3.97
16,CC1=C(C)CC(C(=O)Nc2nccs2)C(C(=O)O)C1 (stereo not shown),28.7
17,CCc1cc[n+](C2=C([O-])c3ccccc3C(=O)/C2=N\S(=O)(=O)c2cccs2)cc1,-11.6
18,COc1ccc(NC(NC(=O)c2cccnc2)C(Cl)(Cl)Cl)cc1 (stereo not shown),29.3
19,Cc1ccc(OCC(=O)NCc2ccccn2)cc1,12.4
20,O=C(Nc1ccc(F)c(F)c1)C1CCN(S(=O)(=O)c2cccs2)CC1,-53.7
21,NC1=NC[C@H](Cc2ccc(O)cc2)N1CCCCC1CCCCC1,-50.2
22,Cc1ccc(S(=O)(=O)N2CCCCC2)cc1NC(=O)Cn1c(=O)cnc2ccccc21,9.61
23,Cc1ccc(NC(=O)NC(=O)CN2CCC(C(N)=O)CC2)c(C)c1,12
